# Results filed as inconclusive are left out. Active and inactive are the calls of the source. The call rests on the fitted dose curve; in most records, active means well fitted cell-killing curve with a large enough effect; inconclusive means small, poorly fitted or top-dose-only effect, or effect the other way; inactive means no such curve, though single readings can be large or run the other way.
# Test: Quantitative High-Throughput drug screen in 47 multiple myeloma cell lines against the NCATS MIPE library collection: H1112_PLB cell viability assay (AID 1918967; further: nearly all actives have a fitted effect of over 30% in size)
# Details: H1112 myeloma cells viability, ATP luminescence, 48 h; series mostly up to 45.8 µM
# Procedure, shortened: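 Inhibition of cell viability is measured here. Each line was plated at 500 cells per well, treated with MIPE 4.0 drugs, kept 48 hours at 37C, then assayed for ATP content by CellTiter-Glo luminescence.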
# Potency means the concentration at half of the fitted maximal effect.
row,SMILES,Potency
1,C[C@@H]1CN(Cc2ccc(F)cc2)[C@@H](C)CN1C(=O)c1cc2c(C(=O)C(=O)N(C)C)cn(C)c2cc1Cl,13.2 µM (active)
2,CC[C@H](Nc1ncnc2nc[nH]c12)c1nc2cccc(F)c2c(=O)n1-c1ccccc1,2.64 µM (active)
3,COc1cccc2cc(-c3nc(C4CCC(C(=O)O)CC4)n4ncnc(N)c34)[nH]c12 (stereo unspecified),5.9 µM (active)
4,CCCS(=O)(=O)Nc1ccc(F)c(C(=O)c2c[nH]c3ncc(-c4ccc(Cl)cc4)cc23)c1F,9.35 µM (active)
5,COc1ccc(COc2cc3oc(=O)c4cc(C(C)O)ccc4c3cc2OC)cc1 (stereo unspecified),7.43 µM (active)
6,O=C1CCCC2=C1C(c1[nH]ncc1Cl)N=C(Nc1nc3ccccc3o1)N2 (stereo unspecified),inactive
7,O=C(O)[C@@H](c1ccc(OCc2ccc3ccccc3n2)cc1)C1CCCC1,inactive
8,CCn1c(-c2nonc2N)nc2c(C#CC(C)(C)O)ncc(OC[C@H]3CCCNC3)c21,14.8 µM (active)
9,N#CC[C@H](C1CCCC1)n1cc(-c2ncnc3[nH]ccc23)cn1,inactive
10,Nc1nc2ccc(OC(F)(F)F)cc2s1,inactive
11,COc1cc2nccc(Oc3ccc(NC(=O)NC4CC4)c(Cl)c3)c2cc1C(N)=O,2.96 µM (active)
12,O=C(Nc1cccnc1)N1CCC(Cc2cccc(Oc3ccc(C(F)(F)F)cn3)c2)CC1,10.5 µM (active)
13,C1COC(NC(C2CC2)C2CC2)=N1,inactive
14,S=C(NCc1ccc2c(c1)OCO2)N1CCN(c2ncnc3c2oc2ccccc23)CC1,0.605 µM (active)
15,CCC(C)n1ncn(-c2ccc(N3CCN(c4ccc(OC[C@H]5CO[C@](Cn6cncn6)(c6ccc(Cl)cc6Cl)O5)cc4)CC3)cc2)c1=O (stereo partly specified),inactive
16,COc1ccc2c3n(c(=NC(=O)c4cccnc4)nc2c1OC)CCN3,4.69 µM (active)
17,Cc1cc2c(C(C)C)c(O)c(O)c(C=O)c2c(O)c1-c1c(C)cc2c(C(C)C)c(O)c(O)c(C=O)c2c1O,18.7 µM (active)
18,COc1ccccc1-c1cccc(-c2c(O)c3cc(C#N)c(Cl)cc3[nH]c2=O)c1,inactive
19,CNCc1ccc(-c2[nH]c3cc(F)cc4c3c2CCNC4=O)cc1,inactive
20,CCC(=O)N[C@H]1CC[C@H](C(=O)N(C)c2ccc(-c3nc4ccccc4o3)cc2)C1,11.8 µM (active)
21,CCCS(=O)(=O)Nc1ccc(F)c(C(=O)c2c[nH]c3ncc(Cl)cc23)c1F,20.9 µM (active)
22,CC(C)(C)NCC(O)c1ccc(O)c(CO)c1 (stereo unspecified),inactive
23,CNC[C@H](O)c1cccc(O)c1,inactive
24,CS(=O)(=O)Oc1ccc2c(NC(N)=O)c(C(=O)c3ccc(Cl)cc3Cl)oc2c1,18.7 µM (active)
25,Cn1cnc([N+](=O)[O-])c1Sc1ncnc2nc[nH]c12,10.5 µM (active)
26,CCc1cc(Nc2nccc(-c3c(-c4ccc(OC)c(C(=O)Nc5c(F)cccc5F)c4)nc4ccccn34)n2)c(OC)cc1N1CCC(N2CCN(S(C)(=O)=O)CC2)CC1,10.5 µM (active)

# Source: PubChem BioAssay (NCATS)
